Source: PubChem
CYP2C9 act = CYP2C9 (human) activation. P11712. recombinant CYP2C9, luciferin-H conversion, luminescence; stronger effect = higher value; factor 1 = untreated enzyme, 0 = blocked. 96,000 compounds, 1.4% hits. AID 1024. activation factor at 5 µM;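 active = activation factor of 2 or more for CYP2C9 at a 5 µM dose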;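 note: 0 = sulfaphenazole-blocked wells and 1 = vehicle-only wells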
CYP2C9 inh = inhibitors of human CYP2C9; P11712; CYP2C9 Supersomes, luciferin-H conversion, luminescence; inhibition, % at 5 µM; 96,000 compounds, 20% hits;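 active = blocking of liver enzyme CYP2C9 beyond about 50% at 5 µM, limit read from the data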
CYP2C19 act = cytochrome P450 2C19 (human) activation. P33261. recombinant CYP2C19, luciferin-H EGE luminescence; stronger effect = higher value; 0 = fully inhibited enzyme, 1 = untreated enzyme. activation factor at 5 µM. 96,000 tested, under 10 active;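 active = activation factor of at least 2 at 5 µM in the primary screen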;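 note: 0 = wells with 2.5 mM tranylcypromine and 1 = vehicle-only wells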
CYP2C19 inh = blocks human cytochrome P450 2C19; 96,000 compounds, 21% hits; inhibition, % at 5 µM; P33261; CYP2C19 Supersomes, luciferin-H EGE luminescence, 30 min;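 active = CYP2C19 inhibition above a set limit at 5 µM in the primary screen, cut at about 50% in these data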;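 note: plate controls were negative control wells for no effect and 2.5 mM tranylcypromine positive control for full effect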
PLK1 PBD inh = inhibitors of human Plk1 polo box domain binding; Plk1 PBD phosphopeptide binding, fluorescence polarization; inhibition, %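 (tested at about 20 µM)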; 97,000 compounds, 0.13% hits; in the data active = inhibition above about 34%, passing the limit was not always enough
Target sequence (P53350 whole entry, looked up, the tested form may be a part): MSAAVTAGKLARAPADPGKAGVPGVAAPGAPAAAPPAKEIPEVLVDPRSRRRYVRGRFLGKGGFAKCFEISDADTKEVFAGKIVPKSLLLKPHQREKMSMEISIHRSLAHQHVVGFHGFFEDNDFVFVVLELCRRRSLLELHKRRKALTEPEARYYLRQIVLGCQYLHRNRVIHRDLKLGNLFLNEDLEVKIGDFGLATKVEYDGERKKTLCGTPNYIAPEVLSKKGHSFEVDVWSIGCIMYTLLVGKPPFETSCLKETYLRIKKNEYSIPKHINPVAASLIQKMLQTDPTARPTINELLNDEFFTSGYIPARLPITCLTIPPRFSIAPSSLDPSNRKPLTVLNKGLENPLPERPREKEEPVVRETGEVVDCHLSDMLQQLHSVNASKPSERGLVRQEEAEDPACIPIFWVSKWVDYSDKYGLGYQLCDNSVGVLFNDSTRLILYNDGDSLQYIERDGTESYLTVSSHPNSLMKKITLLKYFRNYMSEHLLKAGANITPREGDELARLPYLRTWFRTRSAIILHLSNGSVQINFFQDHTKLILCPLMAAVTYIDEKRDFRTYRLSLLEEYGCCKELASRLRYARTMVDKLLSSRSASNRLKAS
PLK1 kinase inh = inhibitors of human PLK1 kinase; recombinant PLK1 kinase, TR-FRET peptide phosphorylation; inhibition, % at 10 µM; 97,000 compounds, 0.53% hits; AID 619;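 active = inhibition of 50% or more in the single-concentration screen; inactive = inhibition below 50%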;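 note: 0% = DMSO max control and 100% = H-89 dihydrochloride min control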
* marks the source's active call; other numbers are inactive results; . = not tested or not shown. Rows were chosen to be rich in hits. Some 28% of all compounds tested hit in one or more screens of this group.

SMILES | CYP2C9 act | CYP2C9 inh | CYP2C19 act | CYP2C19 inh | PLK1 PBD inh | PLK1 kinase inh
CC1CN(C(=O)Nc2ccc3c(c2)OCO3)CC(C)O1 (stereo not given) | 1 | -5 | 0.8 | 19 | -7 | -6
O=C(CN1C(=O)NC2(CCCCCCC2)C1=O)NCc1ccc2c(c1)OCO2 | 0.8 | 23 | 1 | 5 | 7 | -9
CCOC(=O)Cn1cnc2c(C#N)c3n(c2c1=O)CCCCC3 | 1 | 4 | 1 | 2 | -9 | -18
COc1ccc(OCC(=O)Nc2ccc(NC(=O)c3ccco3)cc2)cc1 | 0.6 | 38 | 0.6 | 38 | 2 | -8
COc1cccc(OCC(O)CN2CCC(Cc3ccccc3)CC2)c1 (stereo not given) | 1 | -1 | 1 | -4 | 20 | 0
O=C(O)CC(c1cccc(Cl)c1)n1cccc1 (stereo not given) | 0.6 | 39 | 1 | 1 | 0 | -10
CCCc1[nH]c(=O)c(C#N)c2c1COC(C)(C)C2 | 0.8 | 20 | 0.3 | 66* | -9 | -7
N#CC1=C(N)N(c2ccccc2Sc2ccccc2)C(=O)C1 | 0.9 | 10 | 0.8 | 16 | . | .
Clc1ccc(OCCn2cnc3ccccc32)cc1 | 0.2 | 77* | 0.2 | 84* | -24 | 30
Cn1c(SCC(=O)c2ccc3c(c2)Cc2ccccc2-3)nnc1-c1ccccc1 | 1 | -1 | 0.8 | 20 | -27 | -32
CC1=CC(C)(C)Nc2ccc(OC(=O)C(C)N3C(=O)c4ccccc4C3=O)cc21 (stereo not given) | 0.1 | 87* | 0.6 | 36 | 27 | -6
O=C(CNC(=O)c1ccccc1)NCC1COc2ccccc2O1 (stereo not given) | 0.8 | 16 | 0.7 | 26 | -41 | -1
CCOC(=O)c1c(C)n(C)c2c(C)cc(O)c(OC(C)=O)c12 | 1.3 | -32 | 1.1 | -12 | 25 | -8
O=C(C1CCCCC1)N(Cc1nc2sc3c(c2c(=O)[nH]1)CCCC3)Cc1cccs1 | 0.4 | 62* | 0.7 | 30 | -16 | 0
CCOc1ccc(-c2cc(C(=O)N3CCN(C)CC3)c3ccccc3n2)cc1 | 0.8 | 22 | 1 | -4 | . | .
COc1ccc(C(=O)/C=C\c2ccc(NC(=O)c3cccs3)cc2)cc1 | 1 | 5 | 0.8 | 19 | -7 | -6
CC1(C)CC(=O)N(c2ccccc2)C1(C)O (stereo not given) | 1.1 | -15 | 1 | 4 | -16 | -8
C=CCn1c(SCC(=O)Nc2cc(C)cc(C)c2)nnc1-c1cnccn1 | 1 | -3 | 1 | 4 | -21 | -4
COC(=O)/C(=C(/F)Sc1cc(C)c(O)c(C)c1)C(F)(F)F | 0.1 | 94* | 0.2 | 82* | 25 | 0
Clc1ccc(Cn2ncc3c(N4CCOCC4)ncnc32)cc1 | 0.8 | 20 | 0.3 | 67* | 19 | -10
Cc1cc(C2C(=O)C(C(=O)c3ccc(Cl)cc3)C(=O)CC2(C)C)on1 (stereo not given) | 0.6 | 39 | 1.1 | -12 | . | .
COc1ccc(S(=O)(=O)NCCN2CCOCC2)c2ccccc12 | 1.6 | -64 | 0.1 | 92* | -17 | -6
CN(C)S(=O)(=O)N1CCN(C(=O)N2CCOCC2)CC1 | 1 | 3 | 1 | -2 | -14 | -2
O=C(C1CC1)N1CCC(C(O)(c2ccccc2)c2ccccc2)CC1 | 0.4 | 61* | 0.1 | 90* | -45 | -10
O=C(Nc1cccc(F)c1)N1CC=C(c2ccc(Cl)cc2)CC1 | 0 | 96* | 0 | 96* | 36 | -7
SMILES | CYP2C9 act | CYP2C9 inh | CYP2C19 act | CYP2C19 inh | PLK1 PBD inh | PLK1 kinase inh
CSc1nc(-c2ccccc2)nn1C(=O)c1ccc(C)cc1 | 0.8 | 15 | 0.7 | 25 | 16 | -13
Cc1ccc(N2C(=O)c3ccccc3C2=O)cc1C | . | . | . | . | 21 | -12
O=C(CN(Cc1ccccc1Cl)C(=O)Cn1nnc(-c2cccs2)n1)NCC1CCCO1 (stereo not given) | 0.6 | 40 | 0.7 | 27 | . | .
COC(=O)c1nn(-c2ccccc2)c(Sc2ccc(C)cc2)c1/C=N/O | 0.9 | 10 | 1 | 0 | -5 | -4
O=C(CCn1c(=O)[nH]c2ccccc2c1=O)N1CCN(c2ccc(Cl)cc2)CC1 | 0.8 | 15 | 0.9 | 13 | 3 | 0
O=C1CCCCCC1C1(O)C(=O)Nc2ccc(Br)cc21 (stereo not given) | 1.1 | -9 | 0.5 | 52* | -2 | -27
O=C(c1ccc(F)cc1)N1CCN(c2ncccn2)CC1 | 1 | 3 | 0.5 | 53* | -15 | -5
CC1CN(CCCCOc2ccc(C(C)C)cc2)CC(C)O1 (stereo not given) | 1 | 2 | 0.6 | 42 | 20 | -4
COc1ccccc1Nc1nc(-c2sc(NC(=O)c3ccco3)nc2C)cs1 | 0.4 | 63* | 0.9 | 10 | 9 | -9
O=C(NCCO)C(F)(F)C(F)(F)C(F)(F)OC(F)(C(=O)NCCO)C(F)(F)F (stereo not given) | 0.6 | 38 | 1 | 2 | 13 | -13
COC(/C=C/Nc1ccc(C)cc1)=C(C#N)C#N | 1 | 3 | 1.1 | -8 | 1 | -5
COc1cccc(OCC(=O)Nc2ccccc2NC(C)=O)c1 | 1 | -2 | 0.2 | 76* | 17 | -6
Oc1c(C=NCc2ccncc2)sc2ccccc12 | 0.6 | 44 | 0.1 | 92* | -18 | -7
COc1cccc(S(=O)(=O)Nc2ccc(C(=O)N3CCOCC3)cc2)c1 | 0.8 | 20 | 0.8 | 20 | 19 | -11
Cc1nn2cc(-c3ccc(Cl)cc3)nc2s1 | 0.9 | 13 | 0.9 | 12 | 20 | -13
Cc1ccc(S(=O)(=O)c2nc(-c3ccccc3)oc2NCc2cccnc2)cc1 | 0.3 | 73* | 0.2 | 77* | -7 | -2
O=S(=O)(NC1CC1)c1ccc(S(=O)(=O)N2CCN3CCCC3C2)cc1 (stereo not given) | 1 | 3 | 1 | -2 | 0 | 53*
CC1CCCCC1NC(=O)CSc1nnnn1-c1ccccc1 (stereo not given) | 0.9 | 6 | 0.1 | 89* | -4 | -6
Cc1cc2oc(C(=O)N(Cc3ccco3)C3CCS(=O)(=O)C3)cc(=O)c2cc1Cl (stereo not given) | 0.8 | 22 | 1.1 | -8 | -32 | -10
Cc1cc(C(=O)N2CCN(c3ccccc3)CC2)c(C)o1 | 1 | -5 | 0.6 | 38 | -11 | -5
Cc1cc(C)n(CCCNC(=O)c2ccc(S(=O)(=O)NCc3ccco3)cc2)n1 | 0.5 | 50* | 0.9 | 10 | 6 | -13
CS(=O)(=O)N1CCN(C(=O)c2cc(-c3ccncc3)nc3ccc(Cl)cc23)CC1 | 0.3 | 68* | 0.6 | 36 | 13 | -5
Cc1cccc(NC(=S)NNC(=O)CC(C)O)c1C (stereo not given) | 0.4 | 61* | 0.8 | 25 | -18 | -9
CCOC(=O)Cn1nnnc1CN(CCc1ccccc1)Cc1cc2cc(CC)ccc2[nH]c1=O | 0.3 | 72* | 0.6 | 44 | -13 | 14
CC1(C)OC(=O)N(c2ccccc2)C12C=Cc1cc(Br)ccc1O2 (stereo not given) | 0.2 | 85* | 0.2 | 83* | -6 | -14
